# Compounds with a hit are over-represented: about 18% of the library has one in this group of screens.
# TDP1 inh = qHTS Assay for Inhibitors of Tyrosyl-DNA Phosphodiesterase (TDP1); Tyrosyl-DNA phosphodiesterase 1 (Homo sapiens), Q9NUW8; recombinant TDP1, AlphaScreen DNA substrate cleavage; Potency, µM (series often up to 130 µM), for the others: top-dose activity change, negative = inhibition, most hits filed as inhibitors; 350,000 tested, 0.28% active; AID 485290, 2010; note: nearly all actives have a fitted effect of over 40% in size
#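 Recombinant human Tdp1 (E. coli-expressed, 1 nM final) preincubated with compounds 15 min at room temperature, then 5'-biotin/3'-phosphotyrosine-FITC DNA substrate (15 nM final) added for 5 min. AlphaScreen beads (10 ug/ml final) added 10 min; cleavage lowers signal.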
# KAT2A inh = qHTS Assay for Inhibitors of GCN5L2; GCN5L2 HAT assay, ThioGlo1 CoA-SH fluorescence; Potency, µM (doses to about 58.9 µM), inactives show at the top dose activity change, negative = inhibition, usual class: inhibitors; 390,000 tested, 0.21% active; AID 504327, 2011; Histone acetyltransferase KAT2A (Homo sapiens), Q92830
#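 Titration-based screen in which CoA formation is detected via maleimide probe ThioGlo1 (50uM) turning fluorescent on thiol reaction; substrates H3(1-25) 75uM and acetyl-CoA 70uM, GCN5L2 20nM, 20 min incubation at room temperature.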
# TDP1 cell CPT = qHTS for Inhibitors of human tyrosyl-DNA phosphodiesterase 1 (TDP1): qHTS in cells in presence of CPT. Potency, µM (doses to about 46.2 µM), for inactives: at the top dose activity change, negative = growth inhibition, actives largely listed as inhibitors. 420,000 tested, 12% active. chicken DT40 Tdp1-/-;hTDP1 cells + 20 nM CPT, ATP luminescence, 48 h; note: nearly all actives have a fitted effect of over 55% in size
#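 Chicken DT40 Tdp1-/- cells stably complemented with human TDP1 were seeded at 400 cells/well in medium containing 20 nM camptothecin, exposed to pin-transferred compounds, and grown at 37 °C for at least 48 hr. Viability was read as ATP luminescence.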
# TDP1 cell noCPT = qHTS for Inhibitors of human tyrosyl-DNA phosphodiesterase 1 (TDP1): qHTS in cells in absence of CPT. Potency, µM (doses to about 46.2 µM), without a hit: at the top dose activity change, negative = growth inhibition, usual class: inhibitors. 420,000 tested, 15% active. DT40 Tdp1-/- hTDP1 cells, no CPT, ATP luminescence, 48 h; note: nearly all actives have a fitted effect of over 55% in size
#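 Chicken DT40 Tdp1-/- cells complemented with human TDP1, screened without camptothecin (DMSO vehicle only), 400 cells/well. Compounds pin-transferred, cells incubated at 37 °C for at least 48 hr. Growth read as ATP-dependent luminescence (CellTiter-Glo, 30 min at RT).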
# PLK1 PBD inh = qHTS for Inhibitors of PLK1-PDB (polo-like kinase 1 - polo-box domain): Primary Screen; Serine/threonine-protein kinase PLK1 (Homo sapiens), P53350; Plk1 PBD binding of FITC phosphopeptide, fluorescence polarization; Potency, µM, inactives show max response, negative = inhibition, actives largely listed as inhibitors; 360,000 tested, 2.8% active; note: series mostly up to about 57 µM; nearly all actives have a fitted effect of over 65% in size
# VDR inh = Inhibitors of the vitamin D receptor (VDR): qHTS; Vitamin D3 receptor (Homo sapiens), P11473; VDR-SRC2-3 peptide fluorescence polarization, 2 h; Potency, µM, for the others: max response, negative = inhibition, hits mostly inhibitors; 400,000 tested, 0.93% active
#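 The screen uses fluorescence polarization to detect compounds that interfere with recruitment of the SRC2-3 coactivator peptide to VDR; plates are read after 2 h at room temperature.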
# * hit, by the source's call; u = inconclusive; x = not tested or not shown; [ ] = remark or other dose. Calls come from the whole dose curve; as a rule, active = well fitted curve in the direction sought with a large enough effect; inconclusive = small, poorly fitted or top-dose-only effect, or another doubt; inactive = no such curve, though single readings can be large; an effect the other way counts as inactive or inconclusive. % is set by controls: 0 for no effect and ±100 for the full control effect; potency is the fitted concentration of half-maximal effect.
SMILES,TDP1 inh,KAT2A inh,TDP1 cell CPT,TDP1 cell noCPT,PLK1 PBD inh,VDR inh
C[C@@H]1O[C@@H](O[C@H]2CC[C@]3(C=O)C4CC[C@]5(C)[C@@H](C6=CC(=O)OC6)CC[C@]5(O)[C@@H]4CC[C@]3(O)C2)[C@H](O)[C@H](O)[C@H]1O (stereo not given in full),1.2%,x,0.366µM*,0.326µM*,x,-0.6%
C=CCN1C(=O)NC(=O)/C(=C/c2c(CCN(C)C(=O)c3ccccc3)cc3c(c2OC)OCO3)C1=O,x,-1.7%,3.9%,-4.2%,23.8µM*,-20.6%
Cc1ccc(Cn2nc(C(=O)Nc3ccc(Br)cc3)cc2C)cc1,x,8.7%,u,11.6µM*,-2.5%,-10.3%
CCOC(=O)C(O)(c1ccc(NC(=O)NC2CCCCC2)cc1)C(F)(F)F (stereo not given),4.2%,0.0%,-24.1%,u,-14.7%,-10.4%
C[C@@H]1O[C@H](C[N+](C)(C)C)CS1,4.1%[56.1 µM],u,x,x,x,5.7%
NC1CCCC[C@@H]1N (stereo not given in full),12.8%,49.0%,x,x,x,0.0%
CC(C)CCn1c(N)c(C(=O)NCc2cccs2)c2nc3ccccc3nc21,-2.9%,u,u,u,2.9%,-16.7%
CN1CCN2c3ccc(N)cc3CC3(C(=O)NC(=O)NC3=O)C2C1 (stereo not given),44.7µM*,3.6%,-3.1%,0.5%,-5.6%,-2.5%
CC(C)(C)c1ccc(CSc2cnn(C(C)(C)C)c(=O)c2Cl)cc1,x,-14.5%,0.164µM*,0.0326µM*,-12.4%,-8.6%
CC(C)CNc1c2c(nc3ccccc13)CCC2,x,0.9%,u,18.4µM*,-11.0%,-15.6%
CC(=O)OCC1=C[C@H]2[C@@H]3C(C)(C)[C@]3(OC(=O)Cc3ccccc3)C[C@@H](C)[C@]2(O)[C@@H]2C=C(C)C(=O)[C@@]2(O)C1,8.2%,0.0%,x,x,x,-1.8%
O=C(Nc1ccc(Br)cc1C(=O)O)c1ccc2c(c1)C(=O)N(Cc1ccccc1)C2=O,0.8%,-5.9%,11.8%,6.8%,u,u
Cc1ccc(NC(=O)Nc2ccc3nc(N4CCN(C)CC4)cc(C)c3c2)cc1F,0.0%,3.9%,5.17µM*,4.11µM*,x,15.7%
CC(C)OC1CCCC(O)C1CC(=O)O (stereo not given),5.5%,0.0%,7.4%,0.6%,-0.7%,0.6%
CC[C@H](CC[C@@H](C)C1CC[C@H]2[C@@H]3CC=C4C[C@@H](O)CC[C@]4(C)[C@H]3CC[C@]12C)C(C)C (stereo not given in full),9.4%[56.1 µM],9.6%[0.501 µM],5.3%,-5.0%,x,3.8%
CCOC(=O)C1(c2ccccc2)CCN(CCC(=O)Nc2ccc(C(=O)OC)cc2)CC1,2.6%,-1.1%,20.6µM*,u,1.6%,-27.0%
CCOC(=O)C(O)(c1ccc(N(C)C(=O)COc2ccccc2)cc1)C(F)(F)F (stereo not given),x,x,-9.1%,0.2%,1.4%,-11.9%
CN(CCc1ccccc1)C(=O)c1ccc(NC(=O)Cc2cccc([N+](=O)[O-])c2)cc1,4.5%,-5.8%,u,u,-11.9%,-7.3%
CCOC(=O)c1cccc(NC(=O)c2cnc(N3CCCCC3)c3ccccc23)c1,5.5%,2.0%,18.4µM*,23.1µM*,x,4.0%
CCOC(=O)C12C(=O)OCC1C2c1ccccc1 (stereo not given),x,x,6.9%,-13.7%,0.4%,x
CCC(C)N1CCN(C(=O)COc2ccc3ccccc3c2)CC1 (stereo not given),5.5%,-2.5%,u,u,-2.9%,0.0%
CCCN(CCC)[C@H]1CCc2c(F)ccc(O)c2C1,-13.5%[56.1 µM],-9.7%,x,x,x,-2.1%
Nc1ccc(S(=O)(=O)NCc2ccccc2)cc1,5.7%,-1.3%,-16.7%,u,x,3.5%
N#CC(C#N)=NNc1ccc(S(N)(=O)=O)cc1,x,-6.5%,u,u,23.8µM*,u
O=P(Oc1ccccc1)(Oc1ccccc1)N1CCN(c2ccc(F)cc2)CC1,x,-10.1%,u,u,-4.9%,3.6%
SMILES,TDP1 inh,KAT2A inh,TDP1 cell CPT,TDP1 cell noCPT,PLK1 PBD inh,VDR inh
CC1=C(C/C(C)=C/c2ccccc2)/C(=C/CO)[C@H](O)[C@](C)(O)C12CC2,x,x,u,u,-21.3%,-17.7%
CCCCC[C@@H](O)C1C(=O)OC(C)[C@H](O)/C=C/C=C/C=C/C=C/C=C(\C)C(O)C(O)C(O)C[C@H](O)C[C@H](O)C[C@H](O)C[C@H](O)C[C@@H]1O (stereo not given in full),x,x,6.0%,0.5%,x,x
CCc1ccc(-c2nc(CN3CCCC(C(=O)NCc4ccc(C)cc4)C3)c(C)o2)cc1 (stereo not given),2.3%,1.6%,8.2µM*,5.8µM*,x,-17.9%
Cc1nc2ncnn2c(C)c1CCC(=O)N1CCC2(CC1)OCCO2,3.1%,1.5%,-10.8%,17.5%,-10.5%,4.6%
CCCOC(=O)Cc1ccc(OCC(=O)N(CC)CC)c(OC)c1,x,x,-23.9%,u,x,x
CCOC(=O)C1=Nc2ccccc2/C1=C\c1c(O)n(C)c(=O)n(C)c1=O,-1.4%,-5.0%,u,u,13.4µM*,u
Cc1ccccc1C1=NCC(=S)Nc2ccc(Cl)cc21,0.7%[56.1 µM],4.8%,u,u,-14.6%,-7.8%
CC(=O)O[C@]1(C)C(=O)OC/C2=C/CN(C)CCC(OC(=O)[C@@](O)(C(C)O)C[C@H]1C)C2=O (stereo not given in full),x,3.0%,19.4%,15.9%,-5.6%,12.3%
CCCC(=O)OC(C(Cl)(Cl)Cl)P(=O)(OC)OC (stereo not given),0.0%,-7.0%,u,u,x,5.4%
COC(=O)c1ccc(NC2=C(Cl)C(=O)OC2OC(=O)c2ccccc2)cc1 (stereo not given),2.5%,-7.2%,u,u,-7.8%,16.2%
Cc1ccc(/C=C2/C(=O)NC(=O)N(Cc3ccc(F)cc3)C2=O)o1,0.0%,-13.2%,x,x,x,x
COc1ccc(C(=O)C2CCCN(C3CSCCSC3)C2)c(OC)c1 (stereo not given),3.6%,3.5%,u,23.1µM*,0.3%,-10.8%
COc1ccccc1CCNCc1ccc(OC)c(OC)c1OC,2.5%,-8.5%,25.9µM*,11.6µM*,-6.2%,-4.8%
O=S(=O)(c1ccc(F)cc1)N1CN2CCN(C2)C1,x,-3.1%,u,u,-15.0%,-9.5%
C[C@]12CC[C@H](O)C[C@H]1CC[C@@H]1[C@@H]2CC[C@]2(C)[C@@H](C3=CC(=O)OC3)CC[C@]12O,x,-10.2%,u,11.6µM*,-11.5%,-20.9%
CC1(C)C[C@H]2C=C(C=O)[C@]3(C=O)C[C@]3(C)[C@H]2C1,2.7%,-3.1%,0.92µM*,0.82µM*,-17.4%,-19.0%
Cn1c(=O)oc2cc(NC(=O)CCl)ccc21,6.2%,-7.4%,13µM*,23.1µM*,-19.9%,-8.0%
